# Bioassay records: PubChem BioAssay, National Center for Advancing Translational Sciences (NCATS)
# Pf growth 48h = P. falciparum growth inhibition at 48 hours (one generation); P. falciparum luciferase growth in erythrocytes, 48 h; Potency, µM (highest dose often 28.7 µM), for inactives: at the highest dose activity change, negative = inhibition, hits mostly inhibitors; actives 5.9% (n = 310,000)
#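 Cell-based growth assay: transgenic P. falciparum expressing firefly luciferase, cultured in red cells within RPMI 1640 containing 0.5% w/v Albumax, 24 mM bicarbonate and gentamycin. A drop in luciferase activity indicates inhibition.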
# AMA1 RON2 block = disrupts binding of P. falciparum AMA1 to RON2; actives 0.2% (n = 360,000); Potency, µM (highest dose often 58.2 µM), inactives show at the top dose activity change, negative = inhibition, usual class: inhibitors; AlphaScreen AMA1-biotinylated RON2 peptide binding;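 also: 0% = vehicle wells and -100% = peptide control; nearly all actives have a fitted effect of over 45% in size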
#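 AMA1 (3D7) with his tag at 25 nM final met compounds first, then biotinylated RON2 peptide at 25 nM; detection used donor plus acceptor beads, 10 µg/mL apiece, read by AlphaScreen after 30 min at room temperature.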
# HCV inhibitor = blocks hepatitis C virus; Huh7.5.1 HCVcc-Cre infection, luciferase reporter, 44 h; Potency, µM (series often up to 41.8 µM), without a hit: top-dose activity change, negative = inhibition, usual class: inhibitors; actives 3.4% (n = 340,000); AID 651820
#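 After 44 h co-culture of compound, cells and HCVcc-Cre (~0.5 moi), substrate is added for 15 min at room temperature and luciferase measured over 15 sec. Cells were seeded at 1,000/well and pre-cultured 4 h.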
# AmpC inh detg = inhibitors of E. coli AmpC beta-lactamase with detergent | P00811 | AmpC hydrolysis of nitrocefin, absorbance 480 nm, 0.01% Triton | Potency, µM (doses to about 114 µM), inactives show at the top dose activity change, negative = inhibition, actives largely listed as inhibitors | actives 0.041% (n = 370,000) | AID 485294;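 also: 0% = no-compound wells and -100% = no-enzyme wells; nearly all actives have a fitted effect of over 25% in size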
# Target sequence (P00811 whole entry, looked up): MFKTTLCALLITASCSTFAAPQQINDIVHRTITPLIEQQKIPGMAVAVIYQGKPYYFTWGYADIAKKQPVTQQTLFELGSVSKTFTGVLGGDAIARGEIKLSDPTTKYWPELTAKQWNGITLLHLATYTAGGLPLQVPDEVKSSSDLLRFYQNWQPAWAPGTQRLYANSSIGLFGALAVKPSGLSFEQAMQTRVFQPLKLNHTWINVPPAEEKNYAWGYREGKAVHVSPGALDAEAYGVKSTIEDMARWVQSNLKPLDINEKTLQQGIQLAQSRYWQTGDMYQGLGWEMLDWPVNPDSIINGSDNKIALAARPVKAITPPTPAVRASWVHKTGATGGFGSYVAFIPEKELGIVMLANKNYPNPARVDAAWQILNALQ
#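 20 mM phosphate pH 7.0 + 0.01% (detergent screen) or 0.0001% Triton X-100; 5.3 nM AmpC reagent; cpd preinc 15 min RT; nitrocefin (800 uM stock) to start; A480 q20 s × 4 min; Activity was normalised to no-enzyme and no-compound control wells.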
# AmpC no deterg = AmpC beta-lactamase inhibition without detergent | P00811 | AmpC nitrocefin hydrolysis, absorbance 480 nm, 0.0001% Triton | Potency, µM (series often up to 57.1 µM), without a hit: at the top dose activity change, negative = inhibition, hits mostly inhibitors | actives 0.52% (n = 330,000) | AID 485341;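 also: plate controls were no compound for no effect and no enzyme for full effect; nearly all actives have a fitted effect of over 20% in size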
#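 AmpC (5.3 nM in the dispensed reagent) in 20 mM phosphate pH 7.0 with 0.01% (detergent screen) or 0.0001% Triton X-100 was preincubated with compounds for 15 min at room temperature. Nitrocefin was then added from an 800 uM solution, and hydrolysis was followed at 480 nm.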
# Pf growth 96h = P. falciparum growth inhibition at 96 hours. actives 6.9% (n = 320,000). P. falciparum luciferase reporter growth, 96 h. AID 504834. Potency, µM (doses to about 28.7 µM), without a hit: at the top dose activity change, negative = inhibition, actives largely listed as inhibitors
#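 Parasite growth measured via integrated firefly luciferase reporter in P. falciparum. Infected erythrocytes at 2% hematocrit, 0.05% parasitemia final were treated 96 hours at 37 C under 5% CO2, and luminescence was read.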
# * marks the source's active call; other numbers are inactive results; ? = inconclusive; / = not tested or not shown; [ ] = another dose, or the depositor's remark. Rows were chosen to be rich in hits. Some 11% of all compounds tested hit in one or more screens of this group. Calls follow the shape of the dose curve; as a rule, active = well fitted curve in the direction sought with a large enough effect; inconclusive = small, poorly fitted or top-dose-only effect, or another doubt; inactive = no such curve, though single readings can be large; an effect the other way counts as inactive or inconclusive. Unless noted, % is scaled to controls: 0 for no effect and ±100 for the full control effect; potency is read from the fitted curve at half-maximal effect.
SMILES,Pf growth 48h,AMA1 RON2 block,HCV inhibitor,AmpC inh detg,AmpC no deterg,Pf growth 96h
Cc1cc(Nc2ccc(F)cc2)n2c(nc3ccccc32)c1C#N,/,/,/,8%,/,/
O=C(Nc1ccc(F)c(Cl)c1)c1cc(S(=O)(=O)N2CCCc3ccccc32)ccc1F,/,/,/,-7%,/,/
COc1ccc(C(=O)Nc2nc3c(s2)CCCC3)cc1S(=O)(=O)N1CCCc2ccccc21,13µM*,-4%,?,-5%,?,10µM*
O=C(c1ccc(COc2ccccc2Cl)o1)N1CCOCC1,17%,-4%,2%,-15%,29%,-20%
CC(C)Cn1c(-c2ccco2)nc2c(c(=O)c3ccccc3n2C)c1=O,1.3µM*,/,-18%,3%,-23%,1.2µM*
CCOc1cc(S(=O)(=O)Nc2ccc(CC)cc2)ccc1Cl,28%,6%,-1%,2%,24%,/
CCC(=O)Nc1cc2[nH]c(=O)cc(C)c2cc1C,8%,-8%,10%,-14%,-20%,?
O=C(Nc1cccc(C(=O)N2CCCCC2)c1)C1CCC1,/,-3%,4%,/,/,/
CCN(CC)CCNC(=O)c1ccc2c(=O)n3nc(Nc4ccccc4)sc3nc2c1,/,/,/,-3%,/,/
Cc1ccc(-c2cccc(C3CC=CC4C3C(=O)N(Cc3ccccc3)C4c3cc(C)ccc3F)c2)cc1 (stereo unspecified),4.7µM*,-4%,1%,1%,-25%,7.4µM*
O=C(Nc1cccc(Cl)c1Cl)C1CC(=O)N(c2ccc(Br)cc2)C1 (stereo unspecified),0%,-1%,?,-8%,-37%,10µM*
CCc1noc(C)c1C(=O)Nc1nc(-c2cc(OC)ccc2OC)cs1,?,-3%,?,-14%,14%,?
Cc1ccc(C(C)C)c(OCC(=O)Nc2c(C(=O)c3ccc(F)cc3)oc3ccccc23)c1,/,/,/,24%,/,/
CCCCn1c(-c2ccccc2)cnc1SCC(=O)NCCc1ccc(OC)c(OC)c1,3%,?,11µM*,-4%,98%,1%
CCN(c1ccccc1)S(=O)(=O)c1c(-c2ccc(C)cc2)csc1C(=O)OC,/,/,/,-4%,/,/
O=C(OCc1cc(=O)n2nc(C3CCCCC3)sc2n1)c1ccccc1Cl,/,/,/,10%,/,/
CCN(c1ccccc1)S(=O)(=O)c1cc(C(=O)NCc2ccco2)ccc1C,12µM*,-1%,?,-8%,-27%,13µM*
O=C1CCCc2c1cc(C(=O)Nc1ccc(Br)cn1)c(=O)n2-c1ccccc1,4.1µM*,-7%,-19%,-3%,-24%,39%
CCOC(=O)C(NC(C)=O)C(OC(C)=O)c1cccc([N+](=O)[O-])c1 (stereo unspecified),40%,-4%,4%,-4%,-20%,10%
CC(C)Oc1ccc(CNC(=O)C2CCCN(S(=O)(=O)c3ccc4c(ccn4C)c3)C2)cc1 (stereo unspecified),/,/,/,18%,/,/
COc1ccc(S(=O)(=O)/N=C2/C=CC(=O)C(C)=C2C)cc1,?,1%,13µM*,0%,-54%,?
Cc1ccc(CNc2ncnc3onc(C)c23)cc1,/,/,/,19%,/,/
NN1C(=O)/C(=C2/Sc3ccccc3N2CCCS(=O)(=O)O)SC1=S,9%,-1%,9%,-13%,-30%,0%
CC1(C)CC2CC(C)(CN2Cc2c(O)ccc3ccccc23)C1 (stereo unspecified),-4%,7%,8%,-2%,11µM*,0%
Cc1cc(C(=O)CSc2nnc(N)s2)c(C)n1Cc1cccs1,-35%,0%,?,5%,-19%,-96%
SMILES,Pf growth 48h,AMA1 RON2 block,HCV inhibitor,AmpC inh detg,AmpC no deterg,Pf growth 96h
CCc1ccc(C(=O)c2cn(CC(=O)Nc3cc(OC)ccc3OC)c3nc(C)ccc3c2=O)cc1,/,/,/,-7%,/,/
O=C(CSCc1ccccc1)NNC(=S)Nc1cccc(Cl)c1Cl,6%,-9%,12%,?,0.16µM*,2%
Cc1csc(SCC(=O)c2ccc(S(=O)(=O)N3CCOCC3)cc2)n1,?,6%,-5%,-16%,30%,10µM*
COC(=O)[C@@]12CCCN1[C@H](c1ccc(-c3ccccc3)cc1)[C@H]1C(=O)N(C)C(=O)[C@H]12,10µM*,-2%,-4%,-13%,181%,?
Cc1cc(C(c2nnnn2Cc2ccccc2)N2CCOCC2)c(C)n1-c1ccc2c(c1)OCO2 (stereo unspecified),9.3µM*,-13%,-19%,1%,66%,22%
COC(=O)c1c(NC(=O)c2nc(SCc3ccc(F)cc3)ncc2Cl)sc2c1CCCC2,/,/,/,19%,/,/
Cn1c(N2C(=O)CC(Cc3ccccc3)C2=O)nc2ccccc21 (stereo unspecified),11%,-4%,-23%,0%,-19%,1.7µM*
Cc1ccc(/C=C2/NC(=O)N(Cc3ccccc3)C2=O)s1,10µM*,8%,-32%,3%,-47%,?
Cc1ccc(Cl)cc1NC(=O)CSc1ccc(C(=O)O)cn1,/,/,/,11%,/,/
Cc1ccc(NC(=O)C(=O)NCCN2CCN(Cc3ccc([N+](=O)[O-])cc3)CC2)cc1,13%,6%,?,-9%,-5%,0.47µM*
COc1cccc(CC(NC(C)=O)C(=O)NC2CCN(c3c(Cc4ccccc4)c(C)nc4ncnn34)CC2)c1 (stereo unspecified),3.7µM*,9%,-1%,0%,312%,10µM*
CC(NC(=O)c1ccco1)C1COc2ccccc2O1 (stereo unspecified),/,-1%,5%,?,-31%,10µM*
COc1ccc(Br)cc1CNCc1c(C(=O)O)c(C)n(Cc2ccccc2C)c1C,/,/,/,4%,/,/
CCCN(CCC)S(=O)(=O)c1ccc(NC(=O)C2CCCO2)cc1 (stereo unspecified),?,-8%,-2%,-9%,-3%,9.3µM*
COc1ccc(CCNC(=O)Cn2cc(C(F)(F)F)cc(Cl)c2=O)cc1,-2%,8%,6%,-9%,-7%,21%
CC1=NN(c2ccccc2)C(=O)/C1=C/C=C/c1ccc(N(C)C)cc1,?,1.4µM*,-21%,?,-20%[11.4 µM],?
COc1cccc(NC(=O)CN2C(=O)c3cccc4cccc2c34)c1,/,/,/,23%,/,/
CCC(Sc1nc(C)cc(C)n1)C(=O)Nc1nccs1 (stereo unspecified),?,-14%,-3%,-7%,-33%,13µM*
COc1ccc(CN2c3cc(S(=O)(=O)N4CCOCC4)ccc3N3CCCC32)cc1 (stereo unspecified),/,-8%,-3%,-4%,1%,8.3µM*
COC(=O)C1=C(N)Oc2cc(C)n(Cc3ccco3)c(=O)c2C1c1cccc(Cl)c1 (stereo unspecified),-36%,3%,8.9µM*,-4%,-30%,/
CC(C)Cc1nc2oc3c(NCC4CCCO4)ncnc3c2c2c1CCC2 (stereo unspecified),?,-4%,14µM*,?,69%,4.7µM*
CCOC(=O)c1ccc(NC(=O)C2CCCO2)cc1 (stereo unspecified),62%,28%,27%,-4%,0%,-2%
COCCCN=C1NN=C(c2cc(C)n(Cc3ccccc3Cl)c2C)CS1,?,25%,?,?,-19%[11.4 µM],?
